# Reference: the supplement of paper PMC4206461
# Test system: Pseudomonas aeruginosa PA14 dppBCDF deletion mutant
# Assay: respiration area under curve with compound as sole nitrogen source, 24 h (OmniLog AUC (arbitrary units)); higher = more respiration / better utilisation as nitrogen source; extreme values may be limits of the assay
# Procedure: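 Biolog Phenotype MicroArray plates PM6-PM8: each di/tripeptide is the sole nitrogen source. Tetrazolium reduction was read in the OmniLog every 15 min for 24 h at 37°C and summarised as area under the respiration curve (arbitrary units). Values below 2000 count as no respiration. Strain is the dipeptide ABC transporter deletion mutant.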
row,Compound,respiration area under curve
1,CC(C)C[C@@H](NC(=O)CNC(=O)CN)C(=O)O (plate: PM8),4.75 (inactive)
2,CC(C)C[C@H](NC(=O)CNC(=O)CN)C(=O)O (plate: PM8),0 (inactive)
